PubChem BioAssay AID1159580 (chemical genetic matrix, 2015)
Out of some 5,500 compounds screened, about 2,000 (36%) were called active. Inconclusive results (about 18%) are left out. Rule as the data show it: active = normalized growth mostly below about 0.91 (no sharp cut-off); inconclusive = no clear call, values can overlap the other calls; inactive = mostly above about 0.92. The list shows a part of the results.

Test: chemical genetic growth profiling, strain panel (AID 1159580);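 also: tested at 20 µM; growth read once vehicle control cultures reached saturation at 30 °C; 1 = growth at the plate median or of vehicle wells; lower values mean less growth of the strain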
Details: S. cerevisiae deletion strains, growth OD

Measured: normalized growth

CCOC(=O)c1c(C)n(-c2ccccc2)c2ccc(O)cc12
inactive: locus YAL013W, strain DEP1, stronger effect = lower value 0.998 | locus YBR229C, strain ROT2, stronger effect = lower value 1 | locus YDL101C, strain DUN1, stronger effect = lower value 0.995 | locus YDR150W, strain NUM1, stronger effect = lower value 1 | locus YEL061C, strain CIN8, stronger effect = lower value 0.965 | locus YGR078C, strain PAC10, stronger effect = lower value 0.995 | locus YHR030C, strain SLT2, stronger effect = lower value 0.923 | locus YHR087W, strain rtc3, stronger effect = lower value 0.993 | locus YJR043C, strain POL32, stronger effect = lower value 1.03 | locus YJR075W, strain HOC1, stronger effect = lower value 0.989 | locus YLR039C, strain RIC1, stronger effect = lower value 1.02 | locus YLR058C, strain SHM2 (second series), stronger effect = lower value 0.985 | locus YLR085C, strain ARP6, stronger effect = lower value 0.931 | locus YLR262C, strain YPT6, stronger effect = lower value 0.984 | locus YML094W, strain GIM5, stronger effect = lower value 0.94 | locus YMR219W, strain ESC1, stronger effect = lower value 0.999 | locus YMR263W, strain SAP30, stronger effect = lower value 0.956 | locus YNL128W, strain TEP1, stronger effect = lower value 0.99 | locus YNL153C, strain GIM3, stronger effect = lower value 0.976 | locus YNL322C, strain KRE1, stronger effect = lower value 0.998 | locus YNR030W, strain Alg12, stronger effect = lower value 0.963 | locus YPL055C, strain LGE1, stronger effect = lower value 0.982 | locus YPL241C, strain CIN2, stronger effect = lower value 0.979 | locus YPR135W, strain CTF4, stronger effect = lower value 0.911
